Compound activity deposited in PubChem by several laboratories.
SKKanGAS inh: inhibitors of SKKanGAS S. pyogenes growth in kanamycin (SK-promoter or general growth effect); BacTiter-Glo, 6 h; inhibition, % at 7.5 µM; 300,000 compounds, 1.3% hits; AID 1662;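 active = mean replicate score, as percent of positive control median, at least 50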;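 also: strain carries kanamycin resistance gene driven by streptokinase promoter and grows in 40 µg/ml kanamycin; loss of luminescence reflects streptokinase promoter inhibition or plain growth inhibition; 0% = median of DMSO wells and 100% = positive control at its reference dose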
PP1 counter: counter-screen for PP5 inhibitors: inhibitors of human PP1-alpha. P62136. purified PP1alpha, OMFP fluorescence. inhibition, % at 6.7 µM. 320,000 compounds, 0.9% hits. AID 2235;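 active = inhibition above the mean inhibition of all tested compounds plus 3 SD, computed separately for each screening campaign, cut at about 15% in these data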
IDE cell inh: inhibits human insulin-degrading enzyme in HEK cells; FAbetaB cleavage, fluorescence polarization; inhibition, % at 5.59 µM; 320,000 compounds, 0.41% hits; AID 434962;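 active = percent inhibition above the average of all tested compounds plus 3 SD, set per screening campaign, cut at about 16% in these data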;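 also: IDE supplied by intact live HEK cells; FP after avidin binding of uncleaved biotin substrate so inhibition keeps polarization high; 0% = DMSO wells and 100% = 60 µM reference IDE inhibitor Ii1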
Exocytosis inh: lytic granule exocytosis inhibition. TALL-104 LAMP-1 surface exposure, flow cytometry; cells stimulated with thapsigargin and PMA. inhibition, % at 10 µM. 360,000 compounds, 0.66% hits. AID 651702;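 active = inhibition above about 55%, limit read from the data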
IDE act: boosts human insulin-degrading enzyme activity in HEK cells; P14735; FAbeta-B cleavage, fluorescence polarization; 0% vehicle, 100% cell-free pure enzyme wells; activation, % at 5.96 µM; 340,000 compounds, 0.073% hits;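 active = activation above the mean of all tested compounds plus 3 SD, set per screening campaign, cut at about 17% in these data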
PP5 primary: inhibitors of human protein phosphatase 5 (PP5) | P53041 | purified PP5c, OMFP substrate fluorescence | inhibition, % at 6.7 µM | 320,000 compounds, 0.18% hits;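 active = inhibition above the campaign's mean inhibition across all tested compounds plus 3 SD, cut at about 9.5% in these data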;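 also: 0% = DMSO only and 100% = 100 µM cantharidin control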
Target sequence (P53041 whole entry, looked up): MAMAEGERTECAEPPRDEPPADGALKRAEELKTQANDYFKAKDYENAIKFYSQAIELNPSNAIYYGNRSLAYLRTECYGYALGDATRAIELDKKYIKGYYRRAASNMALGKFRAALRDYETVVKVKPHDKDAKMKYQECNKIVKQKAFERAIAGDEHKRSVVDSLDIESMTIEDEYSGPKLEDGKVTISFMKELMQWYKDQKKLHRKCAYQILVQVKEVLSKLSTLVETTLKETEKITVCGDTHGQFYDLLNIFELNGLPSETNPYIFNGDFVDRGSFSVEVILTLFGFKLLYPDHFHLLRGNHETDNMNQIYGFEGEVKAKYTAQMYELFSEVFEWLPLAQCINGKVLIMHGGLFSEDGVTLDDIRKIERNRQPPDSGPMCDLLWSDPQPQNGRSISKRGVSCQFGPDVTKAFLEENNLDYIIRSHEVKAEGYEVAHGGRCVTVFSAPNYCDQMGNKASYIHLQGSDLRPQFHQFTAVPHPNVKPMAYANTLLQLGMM
PP5 conf: confirmation of human PP5 phosphatase inhibitors; shares compounds with PP5 primary; Purified PP5, fluorogenic phosphatase substrate, fluorescence; inhibition, % at 6.7 µM; 460 compounds, 22% hits; in the data active = inhibition above about 9.5%
PP1 counter 3x: counter-screen for PP5 inhibitors: human PP1 phosphatase inhibition; shares compounds with PP5 primary; AID 2355; 460 compounds, 4% hits; PP1 enzyme, fluorescent phosphatase substrate; inhibition, % at 6.7 µM; in the data active = inhibition above about 16%
* = called active by the depositor; . = not tested or not shown. This is a sample that favours compounds with a hit; in the whole collection about 2.8% have one here.

SMILES | SKKanGAS inh | PP1 counter | IDE cell inh | Exocytosis inh | IDE act | PP5 primary | PP5 conf | PP1 counter 3x
CCSc1nc2ccccc2c(=O)n1CCc1ccc(OC)c(OC)c1 | 6 | -3 | 6 | -4 | 6 | 10* | -1 | 0
O=C(NCc1ccc(F)cc1F)[C@@H]1CCCN1C(=O)[C@@H]1CCCN1C(=O)c1ccc(Cl)cc1 | . | . | . | -7 | . | . | . | .
CC(C)c1nnc(SCC(=O)Nc2ccc3c(c2)OCCO3)n1C | 12 | -4 | 1 | -14 | -3 | 2 | . | .
CCOC(=O)c1c(-c2ccc(C)c(C)c2)csc1NC(=O)C1CC=CCC1C(=O)O (stereo not given) | 21 | 10 | 3 | 1 | -1 | 5 | . | .
Cc1cc(C(=O)N(C2CCCCC2)C2CCCCC2)no1 | -7 | -10 | 6 | 1 | 7 | 9.7* | -4 | -4
CC(C)C[C@H](NC(=O)c1nc[nH]c1C(=O)N[C@@H](CC(C)C)C(=O)OC(C)(C)C)C(=O)OC(C)(C)C | 87* | 4 | -1 | 0 | -2 | 10* | 6 | 7
COc1ccc(-c2csc(NC(=O)c3ccccc3S(C)(=O)=O)n2)cc1 | 0 | -20 | -2 | 2 | -1 | 11* | -1 | 0
CCCCOc1ccc(C(=O)NCCOc2cccc(OC)c2)cc1 | -6 | -1 | -6 | 2 | 2 | 9.8* | -1 | -1
CCCOC(=O)c1c(-c2ccc(C)cc2C)csc1NC(=O)C1C2CCC(O2)C1C(=O)O (stereo not given) | 22 | 3 | -7 | 2 | 0 | 11* | -1 | 5
O=C(NNc1cc(N2CCCC2)nc(N2CCCC2)n1)c1ccc([N+](=O)[O-])cc1 | 2 | 4 | -5 | 1 | 6 | 11* | 34* | 4
CC1(NC(=O)CCc2nc3sc4c(c3c(=O)[nH]2)CCCC4)CCS(=O)(=O)C1 (stereo not given) | -2 | -22 | 1 | 5 | -3 | 10* | -4 | -2
COc1cc(CN2C(=S)NC(C)(C)CC2(C)O)cc(OC)c1 (stereo not given) | -4 | -5 | -1 | -6 | 5 | -2 | . | .
CCCc1cc2c(cc1NS(=O)(=O)c1ccc(CCNC(C)=O)cc1)OCO2 | 0 | -6 | -2 | -3 | 3 | 11* | -5 | -5
COc1cc(OC)cc(C(=O)NCCOc2ccccc2)c1 | -17 | -1 | -4 | 6 | -3 | 0 | . | .
CC1(C)CC(=O)C=C(C(=O)N2CCCC(C(=O)c3cccc(C(F)(F)F)c3)C2)O1 (stereo not given) | -12 | -10 | -1 | -6 | 3 | 2 | . | .
Cc1csc2c(N3CCN(C(=O)Nc4ccc(OC(F)(F)F)cc4)CC3)ncnc12 | 21 | 1 | 2 | 7 | -11 | 2 | . | .
CC(=O)Nc1ccc(S(=O)(=O)Nc2nc3ccccc3nc2Nc2ccc(S(N)(=O)=O)cc2)cc1 | 10 | 2 | 2 | -4 | 4 | 3 | . | .
O=C(Cn1c(NCCO)nc2ccccc21)NCCc1ccccc1 | 4 | 2 | 3 | -1 | -2 | 3 | . | .
CN(C)C(=O)Cn1c(SCC(=O)NC2CCCCC2)nc2ccccc21 | -1 | -2 | 2 | 7 | 3 | 10.0* | -1 | -2
O=C1C(Nc2ccccc2)=C(N2CCCCC2)C(=O)c2ccccc21 | 32 | 2 | 6 | 2 | 8 | 10* | 33* | 0
CCOc1ccccc1/C=N/NC(=O)c1cc(C(C)C)[nH]n1 | 7 | -3 | 5 | 2 | -1 | -1 | . | .
CCOC(=O)C1(Cc2cccc(Cl)c2)CCCN(CCO)C1 (stereo not given) | -5 | -3 | 4 | 2 | 1 | -2 | . | .
CCNCc1cc(Br)c(OCC(=O)Nc2ccccc2)c(OC)c1 | 7 | 0 | 9 | 1 | 1 | 9.9* | 0 | -3
COc1cc(/C=C2/C(=O)N(c3ccc([N+](=O)[O-])cc3)N=C2N2CCOCC2)ccc1O | -2 | -1 | 1 | -3 | 3 | 16* | 2 | -2
CCCCCCOc1ccc(C(=O)n2cnc(N)n2)cc1 | -9 | 7 | 7 | -4 | 1 | 12* | 3 | 7
SMILES | SKKanGAS inh | PP1 counter | IDE cell inh | Exocytosis inh | IDE act | PP5 primary | PP5 conf | PP1 counter 3x
CCCCCCOc1ccc(C(=O)O)cc1 | 10 | -5 | -2 | -3 | 3 | 2 | . | .
CC(C)c1cc(C(=O)N/N=C/c2c[nH]c3ccccc23)n[nH]1 | -3 | -1 | 7 | -5 | 5 | 9.8* | -6 | -3
CCN(CC)CC(=O)NN(Cc1ccccc1)c1ccccc1 | -3 | 0 | 1 | -1 | -1 | 2 | . | .
COc1ccc(C2=NN(C(=O)CN3CCCCC3)C(c3ccc(OC)cc3)C2)cc1 (stereo not given) | -2 | 0 | 7 | 2 | -4 | 17* | -3 | -4
Cc1ccc(S(=O)(=O)N2CCC(C(=O)Nc3ncccc3O)CC2)cc1 | . | -1 | -4 | 2 | -1 | 2 | . | .
CCCc1ccc(Oc2cn[nH]c2-c2ccc(O)cc2O)cc1 | . | 6 | -1 | 1 | 11 | 10.0* | 4 | 7
O=C(Nc1ccc(Cl)c(S(=O)(=O)N2CCCCC2)c1)c1ccco1 | . | -3 | -8 | -1 | 1 | 2 | . | .
OC(c1ccc(Cl)c(Cl)c1)c1ncc(-c2ccccc2Cl)[nH]1 (stereo not given) | . | . | . | -2 | . | . | . | .
Cc1oc(-c2ccccc2F)nc1CS(=O)CC(=O)NC1CCCC1 (stereo not given) | 9 | 0 | -2 | 12 | 3 | 3 | . | .
CCN(CC(=O)Nc1ccc(NC(C)=O)cc1)CC(=O)Nc1ccc(Cl)c(Cl)c1 | 1 | 3 | -2 | -1 | -1 | -1 | . | .
Cc1ccc(C2CC(c3ccccc3)=NN2c2ccc(S(N)(=O)=O)cc2)cc1 (stereo not given) | . | . | . | 1 | . | . | . | .
CCOC(=O)c1c(C)[nH]c(C)c1C(=O)COC(=O)/C=C/c1cccc(C(F)(F)F)c1 | -7 | 2 | -3 | -1 | 1 | 11* | 8 | 9
CCOC(=O)c1c(C)[nH]c(C)c1C(=O)COC(=O)/C=C/c1cccc(F)c1 | -5 | 0 | -6 | 0 | 2 | 3 | . | .
Cc1nc(N2CCC(C)CC2)c2oc3ccccc3c2n1 | 13 | -1 | 0 | 2 | 2 | 6 | . | .
O=C(/C=C/c1ccc(O)cc1)c1ccc(NC2=C(N3CCCCC3)C(=O)c3ccccc3C2=O)cc1 | 13 | 4 | 11 | -1 | -12 | 9.9* | 37* | 1
CN1CCN(CC(=O)NN(Cc2ccccc2)c2ccccc2)CC1 | 3 | -2 | -3 | 0 | -1 | 12* | 2 | -4
COc1ccc(-c2n[nH]c(C)c2-c2ccc(Cl)cc2)c(O)c1OC | 8 | 6 | -4 | 3 | -4 | 10* | 4 | 5
Cc1ccc(NC2=C(N3CCCCC3)C(=O)c3ccccc3C2=O)cc1 | 3 | 5 | -1 | 0 | 2 | 9 | . | .
